Experimental data as given in the supplement of paper PMC10941209.

Tested on: HFF
Assay: cell viability relative to DMSO control; higher = less cytotoxic
Conditions: 1 µM; 72 h
Method: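 Single-dose cytotoxicity screen of the MMV Pandemic Response Box at 1 uM on human foreskin fibroblasts (HFF), 72 h at 37 C. Viability measured by MTT (OD 550 nm) and normalised to the DMSO control (% survival).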

Compound | cell viability
O=S(=O)(Nc1ccc(O)cc1)c1cccc2cccnc12 | 66.5%
C[C@@H](NC(=O)c1ccccc1-c1ccccc1)B(O)O | 59.6%
c1ccc(-c2nnc3c4ccccc4c(N4CCNCC4)nn23)cc1 | 73.2%
CC(C)c1cc2c(cc1S(=O)(=O)O)[C@@]1(C)CCC[C@@](C)(C(=O)O)[C@@H]1CC2 | 64.8%
CN(C/C=C/C#CC(C)(C)C)Cc1cccc2ccccc12 | 64.9%
C[C@H]1COc2c(N3CCN(C)CC3)c(F)cc3c(=O)c(C(=O)O)cn1c23 | 66%
Cc1[nH]c2ccccc2c1CC(=O)N[C@@H](Cc1ccccc1)C(=O)N(C)c1ccccc1 | 69.6%
CN1CCN(c2ccc3[nH]c(-c4ccc5[nH]c(-c6ccc(O)cc6)nc5c4)nc3c2)CC1 | 68.8%
O=C(Nc1ccc(-c2ccccc2)cc1)C1=C(O)C(Cc2ccccc2)OC1=O (configuration not stated) | 69.3%
Nc1cc(N)c2nc(-c3ccccc3)c(Nc3ccc(F)cc3)nc2c1 | 80.1%
CC[C@H](NC(=O)[C@H](C)NC)C(=O)N1C[C@@H](O)C[C@H]1Cc1c(-c2[nH]c3cc(F)ccc3c2C[C@@H]2C[C@H](O)CN2C(=O)[C@H](CC)NC(=O)[C@H](C)NC)[nH]c2cc(F)ccc12 | 31.2%
C[C@H](NC(CC(=O)c1ccccc1C(F)(F)F)C(=O)O)c1ccccc1 (some centres not stated) | 63.6%
CNCC(=O)OCc1cccnc1N(C)C(=O)OC(C)[n+]1cnn(C[C@](O)(c2cc(F)ccc2F)[C@@H](C)c2nc(-c3ccc(C#N)cc3)cs2)c1 (some centres not stated) | 60.6%
Cc1ccn2c(C(=O)NCc3ccccc3)c(C)nc2c1 | 66.8%
COc1cc(Cc2cnc(N)nc2N)cc(OC)c1OC | 64.8%
COC1CC2CCC(C)C(O)(O2)C(=O)C(=O)N2CCCCC2C(=O)OC(C(C)CC2CCC(OCCO)C(OC)C2)CC(=O)C(C)/C=C(\C)C(O)C(OC)C(=O)C(C)CC(C)/C=C/C=C/C=C/1C (configuration not stated) | 60.8%
O=C(O)c1sccc1S(=O)(=O)n1ccc2cc(Br)ccc21 | 65.1%
Clc1ccc(COC(Cn2ccnc2)c2ccc(Cl)cc2Cl)c(Cl)c1 (configuration not stated) | 66.8%
NC(=O)[C@@H]1CC[C@@H]2CN1C(=O)N2OS(=O)(=O)O | 69.1%

Compound | cell viability
NC(=O)c1nccn([C@@H]2O[C@H](CO)[C@@H](O)[C@H]2O)c1=O | 72.5%
COc1ccc(OCc2ccc(COc3c(Cl)cccc3Cl)cc2)c(Cl)c1 | 60.4%
O=C(Cn1cnc2ccccc2c1=O)Nc1ccccc1 | 62.8%
O=C(NCc1ncc(C(F)(F)F)cc1Cl)c1c(Cl)cccc1Cl | 74.8%
Nc1ccc2oc(=O)ccc2c1I | 69.6%
O=C1NC(=O)C(Br)=C1Br | 63.1%
NCC(=O)Nc1ccc(-n2nc(C(F)(F)F)cc2-c2ccc3c(ccc4ccccc43)c2)cc1 | 80.7%
O=C(O)c1cc(-c2ccc(Br)cc2)nc2ccc(Cl)cc12 | 57.6%
NC(=O)c1ccccc1NC(=O)c1ccc(C(=O)Nc2ccccc2C(N)=O)cc1 | 63.5%
N[C@H](CCC(=O)N[C@@H](Cc1c[nH]c2ccccc12)C(=O)O)C(=O)O | 61.9%
CC(C)Nc1ncnc2c1cnn2-c1ccc(Cl)cc1 | 71.9%
COc1ccc(NC(=O)c2cc3ccccn3n2)cc1 | 62.2%
CC[C@H]1OC(=O)[C@H](C)[C@@H](O[C@H]2C[C@@](C)(OC)[C@@H](O)[C@H](C)O2)[C@H](C)[C@@H](O[C@@H]2O[C@H](C)C[C@H](N(C)C)[C@H]2O)[C@](C)(O)C[C@@H](C)C(=O)[C@H](C)[C@@H](O)[C@]1(C)O | 71.6%
CCc1nc(N)nc(N)c1C#CCc1ccccc1 | 69.3%
CC(C)CCN1C(=O)C(C2=NS(=O)(=O)c3cc(NS(C)(=O)=O)ccc3N2)=C(O)[C@@H]2[C@H]3CC[C@H](C3)[C@@H]21 | 67.8%
CCOC(=O)Nc1cc(NC(C)CC(C)CN(CC)CC)c2nc(-c3ccccc3)c(-c3ccccc3)nc2n1 (configuration not stated) | 78.5%
Nc1nnc(-c2ccc(Cl)cc2)s1 | 62.7%
Nc1nc(O)c(Br)c(-c2cccc(Cl)c2)n1 | 61.7%
